# Screening results deposited in PubChem BioAssay by National Center for Advancing Translational Sciences (NCATS).
# Marburg entry inh – Marburg virus entry inhibition | Marburg virus pseudotyped entry inhibition, cell reporter | Potency, µM (top dose mostly 37.8 µM), for the others: top-dose activity change, negative = inhibition, hits mostly inhibitors | actives 1.8% (n = 300,000) | AID 540276; calls by dose curve; tested in HEK293 cells; further: potency means the concentration at half of the fitted maximal effect; on the % scale 0 is the no-effect control and ±100 the full control effect
# CHX counter – counter-screen hit for Shiga toxin inhibitors, cycloheximide | cell reporter, cycloheximide protein synthesis inhibition counterscreen | max response, % | actives 12% (n = 300,000) | AID 2314; in the data active means max response mostly above about 13%, no sharp cut-off; inactive means mostly below about 14%; further: read at 38.3 µM for the half of the compounds with a filed dose; 0% is about no effect
# VACV Venus inh – vaccinia inhibition (Venus reporter) | Vaccinia virus Venus reporter expression, fluorescence | Potency, µM (series often up to 36.5 µM), for inactives: at the highest dose activity change, negative = inhibition, usual class: inhibitors | actives 0.46% (n = 330,000) | AID 720580; calls by dose curve; tested in A549 cells; further: potency means the concentration at half of the fitted maximal effect; on the % scale 0 is the no-effect control and ±100 the full control effect; nearly all actives have a fitted effect of over 30% in size
# Lassa entry inh – Lassa virus entry inhibition; Lassa virus pseudotype entry inhibition, cell reporter; Potency, µM (series often up to 37.9 µM), for inactives: top-dose activity change, negative = inhibition, most hits filed as inhibitors; actives 1.2% (n = 300,000); calls by dose curve; tested in HEK293 cells; further: potency means the concentration at half of the fitted maximal effect; on the % scale 0 is the no-effect control and ±100 the full control effect; nearly all actives have a fitted effect of over 50% in size
# Vaccinia mCherry – vaccinia inhibition (mCherry reporter). Vaccinia virus mCherry reporter infection, fluorescence. Potency, µM (doses to about 36.5 µM), inactives show at the top dose activity change, negative = inhibition, most hits filed as inhibitors. actives 0.63% (n = 310,000); calls by dose curve; tested in A549 cells; further: potency means the concentration at half of the fitted maximal effect; on the % scale 0 is the no-effect control and ±100 the full control effect; nearly all actives have a fitted effect of over 35% in size
# Shiga toxin inh – inhibitors of Shiga toxin in Vero cells | inhibition, % at 38.7 µM | Vero cells, Shiga toxin protein synthesis inhibition reporter | AID 2315 | actives 9.2% (n = 290,000); in the data active means inhibition mostly above about 28%, no sharp cut-off; inactive means mostly below about 43%; further: 0% is about no effect
# The depositor's hits bear a star; i = inactive; ? = inconclusive; / = no result given; + = active, no number; [ ] = another dose, or the depositor's remark. The full list was thinned out, with hits kept by preference.
SMILES,Marburg entry inh,CHX counter,VACV Venus inh,Lassa entry inh,Vaccinia mCherry,Shiga toxin inh
O=C(NC1CCN(Cc2ccccc2)CC1)c1cccc(Br)c1,-7%,-3,-23%,-13%,-29%,-5
Cc1c(C(=O)N2CCc3ccccc32)oc2c1C(=O)CC(C)(C)C2,?,32*,/,-12%,/,69*
CCOC(=O)C1CCCN(c2nc3c(S(=O)(=O)c4ccc(C)c(C)c4)nnn3c3ccc(Cl)cc23)C1 (stereo not given),2%[46.1 µM],/,-12%,/,-16%,/
O=C(Cc1ccccc1)NC(=S)Nc1ccc(OC(F)F)cc1,-2%[46.1 µM],18*,-3%,30%[46.1 µM],i,39*
Cc1cnc(-n2ncc(C(=O)NCc3ccncc3)c2C(C)C)nc1-c1ccc(F)cc1,/,/,-17%,/,-22%,/
Oc1ccccc1C1C=C(c2ccc3c(c2)OCO3)NC(c2cccc(F)c2)N1 (stereo not given),/,58*,/,/,/,96*
Cc1ccc(-c2nc3sc(CCNC(=O)c4ccc(C)c(C)c4)c(C)n3n2)cc1,/,/,-7%,22%[46.1 µM],-11%,/
O=C(Nc1nc(-c2ccc3c(c2)OCO3)cs1)C1COc2ccccc2O1 (stereo not given),/,16*,-12%,/,i,-21
Cc1ccc(C(=O)CSc2nnc(-c3ccc4[nH]c(C)c(C)c4c3)o2)cc1C,-30%,13,3%,-14%,?,-7
Cc1cc(NC(=O)c2cccs2)no1,?,33*,5%,?,3%,57*
Fc1ccc(N/N=C/c2cccnc2)c(F)c1,/,31*,/,/,/,73*
CCOc1ccc(NC(=O)c2c(NCc3cccnc3)sc3c2CCCC3)cc1,/,/,-8%,-2%[46.1 µM],-3%,/
CCCC(=O)Nc1cc(OC)c(NC(=S)Nc2ccc(CC)cc2)cc1OC,?,/,-2%,?,-15%,/
Cc1ccc(CNC(=O)C2CCC(CNc3nc(=S)[nH]c4ccccc34)CC2)cc1 (stereo not given),3.5µM*,-4,-10%,-14%,-14%,-4
O=C(O)c1ccc2c3n(nc2c1)-c1ccc(Cl)cc1CO3,/,42*,-19%,/,i,54*
CC(=O)Cc1nsc(Nc2ccc(F)cc2)n1,20%[46.1 µM],22,-8%,0%,-2%,65*
Cc1ccc(CC(=O)c2ccc(Cl)cc2)cc1,?,47*,18%,3%[46.1 µM],-4%,68*
Cc1csc(SCC(=O)Nc2nc(-c3ccccc3)cs2)n1,16%,13*,?,-2%,/,27
COc1ccc(C(=O)Nc2ccc3c4c(cccc24)CC3)cc1,-1%,32*,/,?,/,73
Cc1cc(=O)[nH]c(NN=C2CCCCC2C)n1 (stereo not given),0%,/,-13%,1%,-17%,/
CCc1ccc(/C=C\C(=O)N2CCCC2)cc1,?,/,5%,15%[46.1 µM],4%,/
S=C(N/N=C/c1ccccc1Cl)Nc1ccccc1,-19%,54*,/,?,/,122*
Cc1cc(C)n(C(=O)c2c([N+](=O)[O-])c(C)nn2C)n1,19%,1,/,-18%,/,-3
C1=NN(c2ccccc2)C=NN1c1ccccc1,?,/,2%,-2%,-24%,/
O=C(Cn1c(=O)n(Cc2nc(-c3ccccc3)no2)c(=O)c2ccccc21)Nc1cccc(C(F)(F)F)c1,/,/,-17%,9%[46.1 µM],-11%,/
SMILES,Marburg entry inh,CHX counter,VACV Venus inh,Lassa entry inh,Vaccinia mCherry,Shiga toxin inh
Cc1cc2nc(-c3ccc(SCc4ccc(C#N)cc4)nc3)[nH]c2cc1C,-1%,15,-14%,?,-17%,20
Oc1ccc(NC(=S)N=Nc2c(O)[nH]c3ccccc23)cc1,?,20,-19%,?,?,51*
NC(=O)c1ccc(C(=O)N/N=C/c2cccc(Oc3ccccc3)c2)cc1,11%[46.1 µM],4,-6%,-23%[46.1 µM],i,-7
COc1ccccc1N1CCN(C(=O)c2ccc(-c3ccccc3)cc2)CC1,/,20*,/,/,/,34
COc1ccc(CCc2nnc(CCC(=O)N(C)Cc3ccnc4ccccc34)o2)cc1,?,30*,-9%,13µM*,-4%,23*
COc1cc(/C=N/NC(=O)CCn2cnc(-c3ccccc3)c2-c2ccccc2)ccc1O,?,-3,?,?,8.9µM*,-14
O=C(Nc1ccc(Cl)c(Cl)c1)N1CC=CCC1,-6%,33*,-7%,-17%,/,86*
CCOC(=O)c1[nH]c2cc(OC)c(OC)cc2c1N,1%,2,/,22%,/,0
N/C(=N\OC(=O)CSc1ccccc1)c1ccccn1,/,79*,/,/,/,99*
CC(Cc1ccccc1)N1C(=O)c2ccccc2C1=O (stereo not given),/,22*,/,/,/,49*
CSc1ccc(Cc2ccc(Cl)cc2Cl)nn1,?,22*,/,4%,/,38
CCCN(Cc1nc(-c2ccc(Cl)cc2)no1)CC1CCCO1 (stereo not given),0%[46.1 µM],-2,0%,20%,6%,-7
CCOC(=O)c1ccc(NC(=O)CSc2cn(CC(=O)N3CCCC3)c3ccccc23)cc1,/,/,-9%[7.34 µM],1%[46.1 µM],-10%[7.34 µM],/
CCN1CCN(CC(=O)N2CCCC(C(=O)c3ccc(Oc4ccccc4)cc3)C2)CC1 (stereo not given),/,25*,?,/,-5%,56*
CC(=O)C1(C)CCC2C3C=C(C)C4=CC(=O)CCC4(C)C3CCC21C (stereo not given),11µM*,/,-14%,?,-1%,/
COc1ccc(-c2noc(CN(C)CCC3CCCCO3)n2)cc1 (stereo not given),1%[46.1 µM],-5,-9%,3%,-5%,30
O=C(CSc1ncc(-c2ccccc2)nn1)NCc1ccco1,7%,-2,-5%,-4%,-11%,-4
CCOC(=O)CCCNC(=O)CCNC(=O)c1ccc(OC(C)C)cc1,-1%,17*,1%,0%,-14%,54*
CCOC(=O)c1csc(NC(=O)CN2CCN(C)CC2)n1,/,-2,/,/,/,5
C=CCn1c(NCc2ccc3c(c2)OCO3)nc2ccccc21,21%,33*,-17%,15%,/,+
COc1ccc(OC)c(-c2csc(NC(=O)CSc3ccc([N+](=O)[O-])cc3)n2)c1,?,-2,-4%,?,-18%,-3
COc1ccccc1Cc1nc2ccccc2nc1SCC(=O)N1CCN(c2ccccc2)CC1,/,/,-19%,3%[46.1 µM],-20%,/
Cc1sc(NC(=O)c2ccccc2)c(C#N)c1-c1ccccc1,-36%,43*,-14%,?,-22%,26*
O=C(O)c1cc2c(=O)c3ccccc3oc2nc1C(F)(F)F,3%[46.1 µM],-4,-9%,10%[46.1 µM],i,-6
